# Experimental data published in PubChem BioAssay AID1159580 (chemical genetic matrix, 2015).
# The whole screen tested about 5,500 compounds, of which about 2,000 (36%) were called active. Another 18% or so got no clear call; they are omitted. This is one part of the list. A number with no mark means an inactive call. Rule as the data show it: active = normalized growth mostly below about 0.91 (no sharp cut-off); inconclusive = no clear call, values can overlap the other calls; inactive = mostly above about 0.92.
# Experiment: chemical genetic growth profiling, strain panel (AID 1159580);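 also: tested at 20 µM; growth read once vehicle control cultures reached saturation at 30 °C; 1 = growth at the plate median or of vehicle wells; lower values mean less growth of the strain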
# Details: growth OD
compound,measurement,setting,value
O=c1c(-c2cc(O)c(O)c(O)c2)coc2cc(O)c(O)c(O)c12,normalized growth,"S. cerevisiae deletion strains, locus YJL187C, strain SWE1, active compounds read low",0.975
same,normalized growth,"S. cerevisiae deletion strains, locus YJR043C, strain POL32, active compounds read low",0.752 (active)
same,normalized growth,"S. cerevisiae deletion strains, locus YJR075W, strain HOC1, active compounds read low",0.929
same,normalized growth,"S. cerevisiae deletion strains, locus YKL009W, strain mrt4, active compounds read low",1.07
same,normalized growth,"S. cerevisiae deletion strains, locus YKL068W, active compounds read low",1.01
same,normalized growth,"S. cerevisiae deletion strains, locus YKL085W, strain MDH1 (second series), active compounds read low",1.02
same,normalized growth,"S. cerevisiae deletion strains, locus YKL085W, strain MDH1, active compounds read low",1.02
same,normalized growth,"S. cerevisiae deletion strains, locus YKL160W, strain elf1, active compounds read low",0.952
same,normalized growth,"S. cerevisiae deletion strains, locus YKL190W, strain CNB1, active compounds read low",0.86 (active)
same,normalized growth,"S. cerevisiae deletion strains, locus YKR001C, strain vps1, active compounds read low",0.987
same,normalized growth,"S. cerevisiae deletion strains, locus YKR026C, strain gcn3, active compounds read low",0.995
same,normalized growth,"S. cerevisiae deletion strains, locus YKR091W, strain srl3, active compounds read low",1.02
same,normalized growth,"S. cerevisiae deletion strains, locus YLL001W, strain dnm1, active compounds read low",0.965
same,normalized growth,"S. cerevisiae deletion strains, locus YLL026W, active compounds read low",1.01
same,normalized growth,"S. cerevisiae deletion strains, locus YLL041C, strain sdh2, active compounds read low",1
same,normalized growth,"S. cerevisiae deletion strains, locus YLR027C, strain aat2, active compounds read low",0.974
same,normalized growth,"S. cerevisiae deletion strains, locus YLR039C, strain RIC1, active compounds read low",0.626 (active)
same,normalized growth,"S. cerevisiae deletion strains, locus YLR058C, strain SHM2, active compounds read low",0.377 (active)
same,normalized growth,"S. cerevisiae deletion strains, locus YLR102C, strain apc9, active compounds read low",1
same,normalized growth,"S. cerevisiae deletion strains, locus YLR221C, strain rsa3, active compounds read low",0.981
same,normalized growth,"S. cerevisiae deletion strains, locus YLR258W, strain gsy2, active compounds read low",0.988
same,normalized growth,"S. cerevisiae deletion strains, locus YLR262C, strain YPT6 (second series), active compounds read low",0.889
same,normalized growth,"S. cerevisiae deletion strains, locus YLR262C, strain YPT6, active compounds read low",0.758
same,normalized growth,"S. cerevisiae deletion strains, locus YLR268W, strain sec22, active compounds read low",0.898
same,normalized growth,"S. cerevisiae deletion strains, locus YLR320W, strain mms22, active compounds read low",0.941
same,normalized growth,"S. cerevisiae deletion strains, locus YLR330W, strain CHS5, active compounds read low",0.93
same,normalized growth,"S. cerevisiae deletion strains, locus YLR342W, strain FKS1 (second series), active compounds read low",0.648 (active)
same,normalized growth,"S. cerevisiae deletion strains, locus YLR342W, strain FKS1, active compounds read low",0.954
same,normalized growth,"S. cerevisiae deletion strains, locus YLR357W, strain rsc2, active compounds read low",0.753 (active)
same,normalized growth,"S. cerevisiae deletion strains, locus YLR370C, strain arc18, active compounds read low",0.911
same,normalized growth,"S. cerevisiae deletion strains, locus YLR371W, strain rom2, active compounds read low",0.885 (active)
same,normalized growth,"S. cerevisiae deletion strains, locus YLR384C, strain iki3, active compounds read low",1
same,normalized growth,"S. cerevisiae deletion strains, locus YLR418C, strain cdc73, active compounds read low",0.797 (active)
same,normalized growth,"S. cerevisiae deletion strains, locus YML016C, strain PPZ1, active compounds read low",0.853 (active)
same,normalized growth,"S. cerevisiae deletion strains, locus YML032C, strain rad52, active compounds read low",0.905 (active)
same,normalized growth,"S. cerevisiae deletion strains, locus YML120C, strain ndi1, active compounds read low",0.747 (active)
same,normalized growth,"S. cerevisiae deletion strains, locus YML124C, strain tub3, active compounds read low",0.99
same,normalized growth,"S. cerevisiae deletion strains, locus YMR058W, strain fet3, active compounds read low",0.761 (active)
same,normalized growth,"S. cerevisiae deletion strains, locus YMR078C, strain ctf18, active compounds read low",0.994
same,normalized growth,"S. cerevisiae deletion strains, locus YMR125W, strain sto1, active compounds read low",1.06
same,normalized growth,"S. cerevisiae deletion strains, locus YMR129W, active compounds read low",1.03
same,normalized growth,"S. cerevisiae deletion strains, locus YMR205C, strain PFK2, active compounds read low",0.961
same,normalized growth,"S. cerevisiae deletion strains, locus YMR223W, strain ubp8, active compounds read low",0.94
same,normalized growth,"S. cerevisiae deletion strains, locus YMR231W, strain pep5, active compounds read low",0.821 (active)
same,normalized growth,"S. cerevisiae deletion strains, locus YMR307W, strain GAS1, active compounds read low",0.638
same,normalized growth,"S. cerevisiae deletion strains, locus YNL067W, strain RPL9B, active compounds read low",0.841 (active)
same,normalized growth,"S. cerevisiae deletion strains, locus YNL071W, strain lat1, active compounds read low",1.01
same,normalized growth,"S. cerevisiae deletion strains, locus YNL153C, strain GIM3, active compounds read low",0.582 (active)
same,normalized growth,"S. cerevisiae deletion strains, locus YNL209W, strain ssb2, active compounds read low",0.804 (active)
same,normalized growth,"S. cerevisiae deletion strains, locus YNL233W, strain BNI4, active compounds read low",0.876
same,normalized growth,"S. cerevisiae deletion strains, locus YNL248C, strain rpa49, active compounds read low",0.935
same,normalized growth,"S. cerevisiae deletion strains, locus YNL250W, strain rad50, active compounds read low",0.998
same,normalized growth,"S. cerevisiae deletion strains, locus YNL271C, strain bni1, active compounds read low",0.986
same,normalized growth,"S. cerevisiae deletion strains, locus YNL298W, strain CLA4, active compounds read low",0.974
same,normalized growth,"S. cerevisiae deletion strains, locus YNL307C, strain MCK1, active compounds read low",0.986
same,normalized growth,"S. cerevisiae deletion strains, locus YNL322C, strain KRE1 (second series), active compounds read low",1.01
same,normalized growth,"S. cerevisiae deletion strains, locus YNR049C, strain mso1, active compounds read low",1.01
same,normalized growth,"S. cerevisiae deletion strains, locus YNR052C, strain pop2, active compounds read low",0.695 (active)
same,normalized growth,"S. cerevisiae deletion strains, locus YOL012C, strain htz1",0.414
same,normalized growth,"S. cerevisiae deletion strains, locus YOL147C, strain pex11, active compounds read low",0.865 (active)
same,normalized growth,"S. cerevisiae deletion strains, locus YOR001W, strain rrp6, active compounds read low",0.949
same,normalized growth,"S. cerevisiae deletion strains, locus YOR061W, strain CKA2, active compounds read low",0.87 (active)
same,normalized growth,"S. cerevisiae deletion strains, locus YOR069W, strain VPS5, active compounds read low",0.926 (active)
same,normalized growth,"S. cerevisiae deletion strains, locus YOR070C, strain gyp1, active compounds read low",0.978
same,normalized growth,"S. cerevisiae deletion strains, locus YOR080W, strain dia2, active compounds read low",0.975
same,normalized growth,"S. cerevisiae deletion strains, locus YOR083W, strain WHI5, active compounds read low",0.903
same,normalized growth,"S. cerevisiae deletion strains, locus YOR106W, strain vam3, active compounds read low",0.686 (active)
same,normalized growth,"S. cerevisiae deletion strains, locus YOR136W, strain idh2, active compounds read low",0.987
same,normalized growth,"S. cerevisiae deletion strains, locus YOR144C, strain elg1, active compounds read low",0.915 (active)
same,normalized growth,"S. cerevisiae deletion strains, locus YOR184W, strain ser1, active compounds read low",0.88
same,normalized growth,"S. cerevisiae deletion strains, locus YOR265W, strain rbl2, active compounds read low",1
same,normalized growth,"S. cerevisiae deletion strains, locus YOR270C, strain vph1, active compounds read low",0.572 (active)
same,normalized growth,"S. cerevisiae deletion strains, locus YOR290C, strain snf2, active compounds read low",0.344 (active)
same,normalized growth,"S. cerevisiae deletion strains, locus YOR316C, strain cot1, active compounds read low",1
same,normalized growth,"S. cerevisiae deletion strains, locus YPL051W, strain arl3, active compounds read low",0.817 (active)
same,normalized growth,"S. cerevisiae deletion strains, locus YPL055C, strain LGE1, active compounds read low",0.783
same,normalized growth,"S. cerevisiae deletion strains, locus YPL078C, strain atp4, active compounds read low",0.856 (active)
same,normalized growth,"S. cerevisiae deletion strains, locus YPL106C, strain sse1, active compounds read low",0.91
same,normalized growth,"S. cerevisiae deletion strains, locus YPL240C, strain hsp82, active compounds read low",0.988
same,normalized growth,"S. cerevisiae deletion strains, locus YPL241C, strain CIN2, active compounds read low",0.948
same,normalized growth,"S. cerevisiae deletion strains, locus YPR119W, strain clb2, active compounds read low",1.02
same,normalized growth,"S. cerevisiae deletion strains, locus YPR141C, strain kar3, active compounds read low",1
same,normalized growth,"S. cerevisiae deletion strains, locus YPR163C, strain tif3, active compounds read low",0.998
same,normalized growth,"S. cerevisiae deletion strains, locus YPR167C, strain met16, active compounds read low",1.01
same,normalized growth,"S. cerevisiae deletion strains, strain wtn01, active compounds read low",0.934
same,normalized growth,"S. cerevisiae strains, strain wild type, active compounds read low",0.78 (active)
